From ChEMBL document CHEMBL4513216, “Probing the Open Global Health Chemical Diversity Library for Multistage-Active Starting Points for Next-Generation Antimalarials” (ACS Infect Dis, 2020)
About 2,100 (3.2%) of roughly 65,000 compounds showed an effect of 50% or more. The median lay at about -52%. Many of the other results were omitted from the sample, so strong results are more common in it than they were.

Tested on: Plasmodium falciparum
Assay: Screen against P. falciparum Asexual Blood Stage (ABS), at 5uM
Assay type: functional, Dd2
Settings: tested at 5 uM

Compound	INHIBITION
CCC1CN(CC(=O)NCCN2CCCCC2)c2ccccc2S1 (stereo unspecified)	72.3%
COc1cccc(CN2CCC(CO)(Cc3ccc(Cl)cc3)CC2)c1O	89.5%
CC(Cn1cccn1)NCc1cccc(C#N)c1 (stereo unspecified)	-46.4%
Cc1cc2c(c(-c3c[nH]c(C)n3)c1)OC(CN)C2 (stereo unspecified)	80.1%
Fc1ccc(CN2C[C@@H](OCc3ccccn3)[C@H]3COC[C@H]32)cc1	-62.3%
CC(C)N(C)Cc1cnc2n1CCN(C(=O)NC1CCCC1)C2	83.4%
CC[C@H]1CN2CC[C@H]1C[C@@H]2CNC(=O)NC1CCCCC1	-27.6%
CCOC(=O)CN1C[C@@H]2OCCN(c3ncc(F)cn3)[C@@H]2C1	-17.5%
Cc1cc(C)c(N(CC(O)CNCc2ccccc2)S(C)(=O)=O)c(C)c1 (stereo unspecified)	70.4%
CCCn1cc(C(=O)NC(C(=O)O)c2ccccc2C(F)(F)F)c(C)n1 (stereo unspecified)	-51.5%
CC(Cc1c(F)cccc1F)NC(=O)CN(CC(N)=O)C(C)C (stereo unspecified)	-23.8%
Cc1c(C)n(CC(O)CN2CCN(CCO)CC2)c2c(Cl)cccc12 (stereo unspecified)	88.6%
CN1CCc2c(C#N)c(NCCc3ccccc3)n3cnnc3c2C1	70.9%
Cc1nn(C)cc1C1=NS(=O)(=O)N(C)C(C(=O)Nc2ccc(Br)cc2)=C1	90%
NC(=O)CN1CCCN(C(=O)Cc2ccc3c(c2)OCCO3)CC1	-57.5%
CN(C)C(=O)CN1CC=C(c2cnn(Cc3ccccc3)c2)CC1	-52.4%
Cc1cc(C)nc(N2CCCC2c2cccnc2)n1 (stereo unspecified)	0.584%
O=C(C1CCC1)N1CCC2(CC1)OCCO2	-22.7%
Cc1nc2sccn2c1CN(CCCN(C)C)Cc1ccco1	86.2%
Fc1ccc(OCCNC2CCN(Cc3ccncc3)CC2)c(F)c1	74.2%
CC(C)(C)CNCC1(O)CCCN(Cc2ccccc2F)C1=O (stereo unspecified)	84.5%
Cc1noc(C)c1CN1CCO[C@H]2CN(Cc3nccn3C)C[C@H]21	-35.4%
CN1CCN([C@@H]2CN(C(=O)Cc3ccsc3)[C@@H]3CCCO[C@H]23)CC1	-66.9%
Cc1cc(CN2C[C@H]3CCC[C@@]3(COCc3csc(C)n3)C2)no1	14.2%
O=C(NC1CCC1)[C@@H]1C[C@@H]2CCN(Cc3ccncc3)C[C@H]2O1	-70.1%
CCOCCCNC(=O)c1cn(C(C)(C)C)c2ncccc12	-151%

Compound	INHIBITION
CN(C)[C@@H]1CN(Cc2cccnc2)C[C@H]1c1cn(C)c2ccccc12	71.9%
O=C1CSC(c2ccncc2)c2c[nH]nc2N1 (stereo unspecified)	-101%
Cc1ccc(CN2CCN(C)c3ncccc3C2)o1	-75.5%
c1ccc(CN2CC[C@H]3CO[C@H](CNc4ncccn4)[C@H]3C2)cc1	-6.23%
Cc1oncc1C(=O)N[C@@H]1CN(CC2CC2)C[C@@H]2CCCO[C@@H]21	-164%
COCCN1C[C@@H]2[C@@H](OC)CCN(Cc3cccc(C)n3)[C@@H]2C1	-1.19%
c1cncc(CO[C@H]2CN(Cc3ccco3)[C@@H]3COC[C@H]23)c1	-14.4%
CC1(C)CC(N(Cc2cccnc2)Cc2cccc(F)c2)CC(C)(C)N1	76.6%
Cc1sc2c(C3CCCN(C)C3)nc(C)n2c1C (stereo unspecified)	42.7%
c1ccc(-c2ncc(CN3CCC4(CCNCC4)C3)cn2)cc1	10.6%
CCNC(=O)NC(=O)CNC1(c2noc(C)n2)CCCCC1	-46.9%
NCC(=O)N1CCCCC1c1ccc(F)cc1 (stereo unspecified)	85.3%
O=C1[C@H]2CN(C3CCOCC3)C[C@H]2CN1Cc1ccncc1	-33.5%
O=C(NCCc1ccccn1)[C@@]12CCO[C@@H]1CCN(C1CCC1)C2	44.6%
O=C(c1cscn1)N1CCN2C[C@H](OCc3cccnc3)C[C@H]2C1	-55.9%
CCc1ccccc1OCCN(C)C(=O)CN1CCCC1	75.4%
Cc1ccc(CN2CCC3(CC2)C(=O)Nc2ccccc23)s1	46.9%
CC(C)n1[nH]c(=O)c2c1NC(=O)CSC2c1cccc(OCC(N)=O)c1 (stereo unspecified)	-96.5%
CC(Cn1ccnc1)NCc1cc(Br)c2c(c1)OCO2 (stereo unspecified)	6.16%
COc1ccc(CC(=O)N2CCC[C@@H](N)[C@@H]2c2ccccc2F)cc1	80.9%
c1cncc(OC[C@]23COC[C@H]2CN(C2CCC2)C3)c1	-4.29%
CN(C)C(=O)CN1CC[C@@H]2O[C@@H](COCc3cccnc3)CC[C@@H]21	-71.1%
Cc1nc[nH]c1CN(Cc1ccccc1)Cc1nccs1	75.7%
CN(Cc1cncnc1)[C@H]1CN(CC2CC2)[C@@H]2CCCO[C@@H]21	4.52%
COCc1cncc2c1CCN(Cc1cnn(C)c1)C2	-135%
CC(C)CNC(=O)N1C[C@@H]2CCCN[C@@H]2C1	-5.1%

Compound	INHIBITION
CC(C)(C)c1nc(CN(Cc2cccnc2)C2CN3CCC2CC3)no1 (stereo unspecified)	-29.7%
Cc1cccc(CN2CC3C[C@]3(NC(=O)c3cccc(F)c3)C2)n1 (stereo partly specified)	-65.9%
COC[C@]12COC[C@H]1CN(Cc1cccnc1OC)C2	-130%
COc1cccc2c(=O)n(C3CCNCC3)cnc12	-104%
c1cc(CN2CCN(Cc3ccon3)C3(CCCCC3)C2)no1	-126%
CN(Cc1ccco1)[C@@H]1CN(Cc2ccsc2)C[C@@H]2CCCO[C@@H]21	76%
Clc1cncc(N2CCN(Cc3ccon3)CC2)n1	-51.3%
CCCN1C[C@@H]2CC[C@H]1CN(C(=O)Cc1c(C)[nH]c(CC)nc1=O)C2	-19.6%
CC(C)CCN1C[C@@H]2C[C@H](C(=O)Nc3cccnc3)[C@H](C1)O2	-112%
CN1CC=C(c2noc(CCC(=O)N3CCCC3)n2)CC1	-71.4%
Cc1nn(-c2ncccn2)c2c1C(c1cnn(C)c1)SCC(=O)N2 (stereo unspecified)	-15%
CN1C[C@H](NC(=O)c2cscn2)[C@@H]2OCCC[C@@H]21	-18.5%
Cc1cc(CN2CCC(CNS(=O)(=O)c3ccc(Br)s3)CC2)c(C)o1	91.6%
O=C(C1CCC1)N1CCO[C@@H]2CNC[C@@H]21	-39.2%
Cc1cc(N2CCCN3CCC[C@H]3C2)n2nc(C)c(C)c2n1	9.89%
CN1CCN([C@@H]2CN(C(=O)c3ccnnc3)[C@@H]3CCCO[C@H]23)CC1	-103%
CCN1CCN(Cc2nc(C)no2)CC1	-11.7%
O=C(C1CCOCC1)N1CCC2(CCNCC2)C1	-36.9%
CCS(=O)(=O)N1CCN(C)c2ncccc2C1	-45.7%
Cc1cc(CN2C[C@@H]3COC[C@]3(COCC(=O)N(C)C)C2)no1	-23%
N#Cc1cnc2ccccc2c1N1CCNCC1	-3.53%
CC(C)n1[nH]c(=O)c2c1NC(=O)CSC2c1ccc(OCC(N)=O)cc1 (stereo unspecified)	-43.5%
CC1=N[C@@]2(CC[C@@H]3CN(CC(C)C)C[C@@H]32)C(=O)N1	-40.1%
CN1CCN(CC(NCc2ccc(F)c(F)c2)c2ccccc2)CC1 (stereo unspecified)	83.8%
COCCN1C[C@@H]2COC[C@@H](CC(=O)NCc3cccnc3)[C@@H]2C1	-108%
Cc1noc(C)c1CN1CC2(CCCCN2C)CC1=O (stereo unspecified)	-15.4%

Compound	INHIBITION
CCN1C(=O)C2(CCN(CCN(C)C)CC2)c2ccccc21	-56.2%
O=C(NCc1ccccc1)N1C[C@H]2CCN[C@H]2C1	-86.8%
O=C(NC[C@]12COC[C@H]1CN(Cc1cccnc1)C2)c1ccsc1	5.35%
CC(=O)C1(c2ccccc2)CCN(C(=O)c2ccn3nnnc3c2)CC1	-138%
c1ccc(CN2CC[C@H]3[C@H]2CCN3c2ncccn2)nc1	-84.3%
c1cncc(COC[C@H]2CC[C@H]3[C@H](CCN3Cc3cccs3)O2)c1	-174%
CCS(=O)(=O)NC[C@]12COC[C@H]1CN(Cc1cccnc1)C2	-97.3%
Cc1cccnc1CCNC(=O)[C@@]12CNC[C@@H]1CN(S(C)(=O)=O)C2	-50.4%
Cc1cccc(CN2C[C@@H]3CC[C@H]2CN(Cc2[nH]cnc2C)C3)n1	50.9%
O=C(NCc1ccccn1)[C@]12COC[C@H]1CN(Cc1ccsc1)C2	-42.4%
COCCN1C(=O)C2(CCN(CC3CC3)CC2)c2ccccc21	-18%
CC(C)CN1C(=O)C2(CCCC2)NC1c1cccnc1 (stereo unspecified)	-8.76%
Cc1ccccc1C1(CN)CCCCC1	91%
N#CC1(c2ccccc2)CCN(C(=O)C2CCCN(CC(N)=O)C2)CC1 (stereo unspecified)	-116%
CC(Cc1ccccc1Cl)NC(=O)Nc1cnn(CC(N)=O)c1 (stereo unspecified)	-20.1%
Cc1ccc([C@]2(O)CC[C@H]3CN(Cc4ccccc4F)C[C@H]32)nc1	20.6%
O=C(c1cccnc1)N1C[C@@H]2OCCN(CCN3CCCC3)[C@@H]2C1	-134%
C=Cn1cc(CN2CCN(CC3(c4ccccc4)CC3)CC2)c(C)n1	72.4%
COCC(=O)N1CCC2(CCN(Cc3cccnc3)C2)CC1	-7.11%
Cc1ccc(-c2ccnc3cc(CC(=O)N4CCN(C)CC4)nn23)cc1	-116%
Cc1cccc(CNC2CC3(CCN(CCO)CC3)c3ccccc32)n1 (stereo unspecified)	78.6%
CCN1CCN(C)C2(CCN(Cc3cccc(C)n3)CC2)C1=O	-50.7%
CCS(=O)(=O)c1nnc([C@@H](N)Cc2ccccc2)o1	-131%
